Test results reported in paper PMC6212790, “How bacterial xenogeneic silencer rok distinguishes foreign from self DNA in its resident genome”.
Over roughly 33,000 sequences, “e-score” has its median near -0.037; the highest 2% begin near 0.34. The list comes from a sample in which the highest values are over-represented; it also holds similar and randomly drawn sequences.

Target: T1, GST-Rok (full length) (Bacillus subtilis subsp. subtilis str. …, UniProt O34857 1-191)
T1 sequence: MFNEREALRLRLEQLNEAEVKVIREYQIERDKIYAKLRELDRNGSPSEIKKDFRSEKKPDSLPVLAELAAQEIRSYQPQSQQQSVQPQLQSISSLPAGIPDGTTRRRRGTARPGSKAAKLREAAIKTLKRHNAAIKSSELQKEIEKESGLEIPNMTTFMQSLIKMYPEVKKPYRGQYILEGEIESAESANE
Test: protein binding microarray; Rok is a gene silencer of Bacillus subtilis; high values mean tight binding
Conditions: protein: recombinant; tags: GST (pTH5325, pDEST15-Magic modified); dsDNA, one strand shown
Summary of the method: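 Every oligonucleotide joins a 25-mer constant primer to a 35-mer variable part drawn from a de Bruijn sequence of order 10, so each non-palindromic 8-mer appears at least 32 times and each palindromic 8-mer 16 times. The preference for every 8-mer is reported as a unitless, rank-based enrichment score (E-score). This score spans 0.5 for the most favored 8-mer to −0.5 for the most disfavored.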

Sequence | binding signal
ATAGAAAT | 0.337 E-score
GTCTACAA | 0.11 E-score
GAGCTCAC | -0.145 E-score
GATAGTAC | 0.18 E-score
ATAATTTG | 0.284 E-score
GAACTACA | 0.222 E-score
CTACCATC | 0.396 E-score
AGTGACAT | 0.101 E-score
AGTCCAAA | -0.0624 E-score
ACATACTG | 0.141 E-score
AATAGCTG | 0.206 E-score
ATATCGAT | 0.316 E-score
ACTACCAT | 0.352 E-score
CAACTGAA | -0.0305 E-score
GTAATTAA | 0.181 E-score
AAATGATA | 0.37 E-score
AAATAGTT | 0.4 E-score
CTAGAGAA | 0.193 E-score
ACTTTCTA | 0.386 E-score
ATCGATAC | 0.213 E-score
ACATATAA | 0.329 E-score
ATTAGTAG | 0.321 E-score

Sequence | binding signal
CTACCATA | 0.328 E-score
TCTCTGCA | 0.0197 E-score
AATAGATC | 0.14 E-score
TGCAGTAA | 0.194 E-score
AGCTACCT | 0.164 E-score
ATTACTAA | 0.357 E-score
ATATCTAA | 0.371 E-score
GGTCGGGA | -0.156 E-score
GTAAGCAA | 0.0243 E-score
AGAGTGGA | -0.109 E-score
GTTTAACA | 0.108 E-score
ATTAATGG | 0.0209 E-score
CACATACA | 0.167 E-score
ACTCTCCA | -0.0297 E-score
ACAGCATG | 0.0491 E-score
TAAAACTA | 0.375 E-score
TAGCCCAA | -0.0264 E-score
ACTGGCCG | 0.00991 E-score
ATATATAA | 0.435 E-score
AGATAGTG | 0.199 E-score
TAGTAGAA | 0.439 E-score
AGGAGTCC | -0.0508 E-score

Sequence | binding signal
CGGACTCA | -0.0715 E-score
CTGTATAC | 0.216 E-score
GCAAAAAC | 0.0325 E-score
ATTTAGTG | 0.166 E-score
ACGAAACC | -0.0947 E-score
TAATTCTA | 0.345 E-score
CAGGAGAA | -0.111 E-score
AGTTATGG | 0.209 E-score
CTAGTGTC | 0.0749 E-score
CCGGTAAA | 0.107 E-score
AGTACTAT | 0.388 E-score
CTAAGCAG | -0.152 E-score
ACGAGCTA | -0.107 E-score
GATGTAGA | 0.209 E-score
ATCCTTCC | -0.158 E-score
ATATACCC | 0.188 E-score
GGGTAGCA | -0.00107 E-score
AACTAATA | 0.357 E-score
AGTGAATG | 0.0707 E-score
ATGAAGTC | -0.0225 E-score
AATATTGT | 0.34 E-score
ACTATCTC | 0.128 E-score

Sequence | binding signal
GGAGTAAA | -0.112 E-score
ATGTTGGC | 0.0169 E-score
GTTTTATA | 0.141 E-score
CGAAATTA | 0.269 E-score
AACTTCGG | -0.044 E-score
AATGTAGG | 0.174 E-score
CGTGACCA | -0.0921 E-score
ACCAGTGC | -0.175 E-score
ACGAAACA | 0.0691 E-score
AATAAGGC | -0.0153 E-score
CATAGCCG | -0.0675 E-score
AAACCCGT | -0.0147 E-score
AAATACTC | 0.227 E-score
AATATTAC | 0.239 E-score
AAATATAC | 0.376 E-score
GAATACTA | 0.295 E-score
GCCATTCA | 0.0688 E-score
AGCTATCA | 0.336 E-score
TAGTAACA | 0.366 E-score
AACGACGA | 0.183 E-score
